This is an account of results in PubChem BioAssay (NCI).

Test in all cases: NCI-60 one-dose screen, 48 h (100 = growth as untreated, 0 = no growth, -100 = all killed)
In one test the test system is HCT-15 colon. The following applies: 10 µM unless noted.
A further test has as its system HT29 colon. The following applies: 10 µM unless noted.
For the next test, the system named is SNB-75 CNS. The following applies: 10 µM unless noted.
The test system of the next test is SNB-19 CNS. The following applies: 10 µM unless noted.
In the next test the test system is U251 CNS. The conditions noted are these: 10 µM unless noted.
The test system of another test is PC-3 prostate. The following applies: 10 µM unless noted.
The subject of another test is SK-MEL-5 melanoma. The conditions noted are these: 10 µM unless noted.
The subject of the next test is UACC-62 melanoma. The following applies: 10 µM unless noted.
For the next test, the system named is SK-MEL-28 melanoma. The conditions noted are these: 10 µM unless noted.
For a further test, the system named is SK-MEL-2 melanoma. The conditions noted are these: 10 µM unless noted.
A further test concerns SN12C renal. The conditions noted are these: 10 µM unless noted.
The test system of another test is UO-31 renal. The conditions noted are these: 10 µM unless noted.
The subject of another test is TK-10 renal. The conditions noted are these: 10 µM unless noted.
The subject of a further test is ACHN renal. The following applies: 10 µM unless noted.
A further test concerns CAKI-1 renal. The following applies: 10 µM unless noted.
Another test relates to A498 renal. The following applies: 10 µM unless noted.
In the next test the test system is CCRF-CEM leukemia. The conditions noted are these: 10 µM unless noted.
Another test deals with MOLT-4 leukemia. The conditions noted are these: 10 µM unless noted.
Another test deals with EKVX NSCLC. The following applies: 10 µM unless noted.
The next test deals with LOX IMVI melanoma. The conditions noted are these: 10 µM.

About 83,000 compounds went through this panel and 20% of them were active in at least one assay; those are over-represented in the sample as a whole.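 Plates (96-well) were seeded with cells, treated with compound at one concentration, and incubated for 48 hours before percent growth was determined.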 A number with no mark means an inactive call. Activity calls are given as the source filed them. The calls were made as follows: active = growth percent below 10; inactive = the rest.

For `COc1cc(C2CC(c3cc(OC)c(OC)c(OC)c3)=NN2C(C)=O)ccc1OCc1ccccc1` (configuration not stated), the growth with HCT-15 colon was 34.6%; in the test with HT29 colon it was 38%; in the test with SNB-75 CNS it was 49.3%; in the test with SNB-19 CNS, 52.2%; in the test with U251 CNS it was 44.3%; in the test with PC-3 prostate, 9.84% (active). For the same compound, the growth was 9.77% (active) with SK-MEL-5 melanoma; 24% in the test with UACC-62 melanoma; 42.1% with SK-MEL-28 melanoma; 21.3% with SK-MEL-2 melanoma; 41.1% in the test on SN12C renal; 8.63% (active) in the test on UO-31 renal. Further, the growth with TK-10 renal was 32.1%; in the test on ACHN renal, 28.2%; in the test on CAKI-1 renal it was 29%; with A498 renal it was 55.1%; in the test on CCRF-CEM leukemia, 40.2%; in the test on MOLT-4 leukemia it was 8.79% (active).
For `COc1cc(-c2nc3cc(Cl)c(Cl)cc3[nH]2)ccc1OCc1nnc(-c2cccs2)o1`, the growth is 25.8% in the test with HCT-15 colon; 58.2% with HT29 colon; 114% with SNB-75 CNS; 65.8% in the test with SNB-19 CNS; 71.1% in the test with U251 CNS; 50% in the test on PC-3 prostate. The growth in the test on SK-MEL-5 melanoma is 44.6%; with UACC-62 melanoma it was 21.3%; in the test on SK-MEL-28 melanoma it was 31.4%; in the test on SK-MEL-2 melanoma it was 65.7%; with EKVX NSCLC, 91.3%; in the test with UO-31 renal, 62.5%. In addition, the growth in the test on TK-10 renal was 125%; with ACHN renal it was 36%; in the test on CAKI-1 renal, 67.7%; with A498 renal, 121%; in the test on CCRF-CEM leukemia, 91.8%; in the test on MOLT-4 leukemia, 62.8%.
In the case of `CC1=C(C(=O)OCc2ccccc2)C(c2ccc(-n3cncn3)cc2)n2c(nc3ccccc32)N1` (configuration not stated), the growth in the test with HCT-15 colon was 33.1%; in the test with HT29 colon it was 24.7%; in the test on SNB-75 CNS, 47.9%; with SNB-19 CNS it was 66.9%; with U251 CNS it was 63.4%; in the test on PC-3 prostate, 43.3%. Moreover, the growth was 39.7% with SK-MEL-5 melanoma; 16.2% in the test on UACC-62 melanoma; 66.5% in the test with SK-MEL-28 melanoma; 80.6% in the test on SK-MEL-2 melanoma; 48.4% in the test on EKVX NSCLC; 51.6% in the test on UO-31 renal. The growth in the test with TK-10 renal is 89.7%; in the test with ACHN renal it was 51.3%; in the test with CAKI-1 renal it was 42.8%; in the test with A498 renal it was 79.8%; in the test with MOLT-4 leukemia, 36.6%.
Regarding `CN(C)CCn1c2ccccc2c2nc3cc4ccccc4cc3nc21`, the growth in the test on HCT-15 colon is -35.8% (active); in the test with HT29 colon, -50.4% (active); in the test with SNB-75 CNS, 43%; in the test on SNB-19 CNS, 28.9%; in the test on U251 CNS, -69.3% (active); in the test with PC-3 prostate, 3.43% (active). Besides, the growth in the test on SK-MEL-5 melanoma was 14.6%; with UACC-62 melanoma it was 57.2%; in the test on SK-MEL-28 melanoma, -80.1% (active); in the test on SK-MEL-2 melanoma, 60.1%; in the test on SN12C renal, 32.3%; in the test with UO-31 renal, 12.3%. The growth in the test with TK-10 renal is 53%; with ACHN renal, 7.52% (active); in the test with CAKI-1 renal, 4.76% (active); with A498 renal, 80.8%; with CCRF-CEM leukemia, 18.3%; with MOLT-4 leukemia, 7.22% (active).
As for `N#Cc1c(-c2cccc(O)c2O)cc(-c2ccc3ccccc3c2)[nH]c1=O`, the growth in the test on HCT-15 colon is 52.8%; in the test with HT29 colon, 98.2%; with SNB-75 CNS, -6.63% (active); in the test on SNB-19 CNS, 41.1%; in the test with U251 CNS, 40.2%; in the test on PC-3 prostate it was 67.5%. Besides, the growth in the test with SK-MEL-5 melanoma is 45.9%; with UACC-62 melanoma, 77.5%; in the test with SK-MEL-28 melanoma, 45.7%; in the test with SK-MEL-2 melanoma it was 98.8%; with SN12C renal, 58.4%; with UO-31 renal, 55.9%. In addition, the growth was 85.4% in the test on TK-10 renal; 56.4% in the test with ACHN renal; 75.6% with CAKI-1 renal; 82.1% with A498 renal; 13.4% with CCRF-CEM leukemia; 29.9% with MOLT-4 leukemia.
As for `CC(=O)NNc1ccc2nnc(-c3ccccc3)n2n1`, the growth is 103% in the test on HCT-15 colon; 129% in the test with HT29 colon; 90.3% in the test with SNB-75 CNS; 97.3% in the test on SNB-19 CNS; 101% with U251 CNS; 107% in the test on PC-3 prostate. Also, the growth in the test on UACC-62 melanoma is 98.6%; in the test with LOX IMVI melanoma it was 99.3%; in the test on SK-MEL-28 melanoma, 107%; with SK-MEL-2 melanoma, 102%; with EKVX NSCLC, 95.9%; in the test with SN12C renal, 97.1%. Also, the growth in the test on UO-31 renal was 88.5%; in the test with TK-10 renal, 106%; with ACHN renal, 104%; with CAKI-1 renal, 90.9%; in the test with A498 renal, 108%.
With `O=C1Nc2ccc([N+](=O)[O-])cc2C1=Nc1ccccc1`, the growth is 92.5% in the test on HCT-15 colon; 122% with HT29 colon; 101% in the test on SNB-75 CNS; 96.6% in the test on SNB-19 CNS; 106% with U251 CNS; 94.4% with PC-3 prostate. Also, the growth with UACC-62 melanoma is 59.7%; in the test on LOX IMVI melanoma, 97.2%; in the test with SK-MEL-28 melanoma, 108%; in the test with SK-MEL-2 melanoma, 104%; in the test on EKVX NSCLC, 95.9%; in the test on SN12C renal it was 89.3%. The growth in the test with UO-31 renal was 69.4%; in the test on TK-10 renal it was 111%; with ACHN renal, 78.2%; with CAKI-1 renal, 77.2%; with A498 renal it was 116%; in the test on CCRF-CEM leukemia, 103%.
As for `CCN1C(=O)N(CC)C2NNC(Sc3c(C(=O)O)c4ccccc4n(C4CCCC4)c3=O)=NC21` (configuration not stated), the growth in the test on HCT-15 colon is 14.7%; in the test on HT29 colon it was 0.444% (active); in the test with SNB-75 CNS, 20.9%; in the test on SNB-19 CNS, 38.8%; in the test on U251 CNS, 8.79% (active); in the test on PC-3 prostate, 36.3%. Also, the growth in the test on SK-MEL-5 melanoma was 13.8%; in the test with UACC-62 melanoma, 47.4%; with SK-MEL-28 melanoma, 54.8%; in the test with SK-MEL-2 melanoma it was 27%; in the test with SN12C renal it was 34.3%; with UO-31 renal it was 46.8%. The growth in the test on TK-10 renal is 80.1%; in the test on ACHN renal, 25.7%; in the test on CAKI-1 renal, 27.5%; in the test with A498 renal, 102%; in the test with CCRF-CEM leukemia, 24.8%; in the test on MOLT-4 leukemia it was 24.1%.
